# High-throughput results as filed in PubChem.
# HTT prom inh: Primary qHTS for Identification of Small Molecule Inhibitors of Huntingtin Promoter Activity | AID 1508623, 2021 | 0.93% of 48,000 active | Potency, µM (highest dose often 57.5 µM), inactives show at the highest dose activity change, negative = inhibition, actives largely listed as inhibitors | HEK293 HTT promoter firefly luciferase reporter, 24 h; also: potency is read from the fitted curve at half-maximal effect; nearly all actives have a fitted effect of over 50% in size
#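 HEK293 Fluc reporter, 2,500 cells/well, 24 h pre-culture; cpds up to 57.5 uM final, 24 h 37 degrees C; Dual-Glo, 10 min RT; normalized vehicle = 0%, zero RLU = -100%.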
# NTMT1 inh: Primary qHTS for Inhibitors of N-terminal methyltransferase 1 (NTMT1): MTaseGlo Assay; N-terminal Xaa-Pro-Lys N-methyltransferase 1 (Homo sapiens), Q9BV86; NTMT1 MTase-Glo SAH luminescence, purified enzyme; Potency, µM (series often up to 114 µM), for the others: top-dose activity change, negative = inhibition, actives largely listed as inhibitors; 2.5% of 59,000 active; AID 1645870, 2021;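 also: potency is read from the fitted curve at half-maximal effect; plate controls were DMSO vehicle for no effect and no enzyme for full effect; nearly all actives have a fitted effect of over 65% in size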
# Target sequence (Q9BV86 whole entry, looked up): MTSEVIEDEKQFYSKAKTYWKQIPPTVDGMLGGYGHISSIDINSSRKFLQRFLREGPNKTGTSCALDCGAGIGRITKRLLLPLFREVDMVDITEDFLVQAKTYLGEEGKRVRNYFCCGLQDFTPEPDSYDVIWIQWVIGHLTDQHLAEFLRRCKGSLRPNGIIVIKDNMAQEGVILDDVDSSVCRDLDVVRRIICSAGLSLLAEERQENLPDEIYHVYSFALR
# GPR32 ag: qHTS for Agonists of Human Resolvin D1 Receptor DRV1 | activation, % at 76.9 µM | AID 1346428, 2018 | CHO-K1 GPR32 beta-arrestin PathHunter luminescence, 90 min; zero percent set by DMSO-only wells | Probable G-protein coupled receptor 32 (Homo sapiens), O75388 | 2.5% of 48,000 active;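 active = activation of at least 60% and not above a set upper limit, about 1 call in 100 departs from these limits; inconclusive = activation of 40% to 60%, or above that upper limit; inactive = activation under 40%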; also: 0% is about no effect
#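 CHO-K1 cells stably expressing ProLink-tagged GPR32 and Enzyme Activator-tagged beta-arrestin were seeded at 2,500 cells/well overnight, exposed to compounds for 90 min at 37 °C, then read by beta-Gal complementation chemiluminescence after 1 h detection reagent.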
# HTT-AS act: Primary qHTS for Identification of Small Molecule Activators of Huntingtin-Antisense Promoter Activity; HEK293 HTT-AS promoter firefly luciferase reporter, 24 h; response scale: percent change from vehicle, -100% = no light; Potency, µM (highest dose often 57.5 µM), for the others: at the top dose activity change, positive = activation, usual class: activators; 0.24% of 48,000 active; also: potency is read from the fitted curve at half-maximal effect; nearly all actives have a fitted effect of over 55% in size
#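 HEK293 cells carrying firefly luciferase reporters were seeded at 2,500 per well in Opti-MEM and cultured for 24 h. They were then treated with compounds at up to 57.5 uM final for 24 h at 37 degrees C before Dual-Glo luminescence readout.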
# * hit, by the source's call; ? = inconclusive; / = not tested or not shown; ! = repeats disagree; [ ] = another dose, or the depositor's remark. Only some compounds are listed: those with a hit (about 4.6% of all), similar ones and a draw of the others. Unless noted, calls follow the shape of the dose curve; as a rule, active = well fitted curve in the direction sought with a large enough effect; inconclusive = small, poorly fitted or top-dose-only effect, or another doubt; inactive = no such curve, though single readings can be large; an effect the other way counts as inactive or inconclusive.
SMILES,HTT prom inh,NTMT1 inh,GPR32 ag,HTT-AS act
CCN(c1cc(-c2ccc(CN3CCOCC3)cc2)cc(C(=O)NCc2c(C)cc(C)[nH]c2=O)c1C)C1CCOCC1,/,3%,/,/
Cc1ccc(NC(=O)c2cnc(N3CCCCC3)c3ccccc23)c(C)c1,1%,-14%,-3,-3%
Cc1ccccc1-c1nc(CS(=O)(=O)CC(=O)NCCc2ccccc2)c(C)o1,-15%,-9%,0,-29%
Oc1ccc(CNc2cc(C(F)(F)F)ccn2)c2cccnc12,/,-5%[57.5 µM],/,/
CCCOc1cccc(C(=O)Nc2ccc(-c3nc4ccccc4o3)cc2)c1,9%,6%,108*,-15%
CCCCN1CCCc2cc(CN(CCCN3CCOCC3)C(=O)Nc3ccc(CC)cc3)ccc21,6%,-23%,14,-30%
CN(C)c1ccc2c(c1)OC(N)=C(C#N)C2c1cccc(C(F)(F)F)c1 (stereo not given),/,-13%[57.5 µM],/,/
CN(Cc1cc(Br)cc(Br)c1N)C1CCCCC1,1%,11%,95*,2%
CC(C)(O)CNc1ncc(-c2ccnc(Nc3ccncc3)n2)c(CC2CC2)n1,/,-7%,/,/
COc1ccc(-c2nc(CSCC(=O)N3CCN(c4ccccc4F)CC3)c(C)o2)cc1,28µM*,9%,14,-66%
CCCNc1ncnc2onc(C)c12,-24%,3%,5,-21%
COc1cc(C2c3c(-c4ccc(C)cc4)n[nH]c3C(=O)N2c2ccc(F)cc2)ccc1O (stereo not given),?,-1%,104*,-55%
Cc1ccc(CCNc2ncnc3onc(-c4ccc(Cl)cc4)c23)cc1,?,-4%,4,-22%
COc1ccc(-c2nc3ccccc3s2)cc1NC(C)=O,63%,-12%,-3,1.4µM*
Cc1ccc(S(=O)(=O)N2CCCC2C(=O)Nc2ccc(Br)cc2)cc1 (stereo not given),32µM*,-17%,10,-50%
C#C[C@]1(O)CC[C@H]2[C@@H]3CCc4cc(OC5CCCC5)ccc4[C@H]3CC[C@@]21C,3%,16%[57.5 µM],68*,1%
Cc1cccn2c(=O)cc(CSc3nnc(NC(=O)COc4ccccc4)s3)nc12,-8%,40µM*,1,-7%
O=C(NCCc1nc2ccccc2n1CCOc1cccc([N+](=O)[O-])c1)C1CCCCC1,/,-6%,/,/
COc1ccc(-n2c(=O)c3ccc(C(=O)NCc4ccc(C)cc4)cc3n(CC(=O)Nc3ccc(F)cc3)c2=O)cc1,-9%,46%,94*,-12%
COc1ccc(CNC(=O)CSc2ncc(S(=O)(=O)c3ccc(Br)cc3)c(=O)[nH]2)cc1,-11%,10%,-18,-15%
CCCCCn1c(=O)[nH]c2cc(C(=O)N3CCN(c4cccc(OC)c4)CC3)ccc2c1=O,?,?,36,-35%
CCOc1ccc(/C=C/c2nc3ccccc3n2S(=O)(=O)c2cccc(Cl)c2)cc1,?,5µM*,70*,-55%
CCOC(=O)c1cccc(Nc2cc(-c3ccccc3)ncn2)c1,?,?,27,-41%
O=C1Nc2ccccc2Oc2cc(Oc3cccc(Cl)c3)ccc21,-12%,11%,91*,-20%
Cc1c(NS(C)(=O)=O)cccc1-c1nc2ccccc2s1,?,6%,20,-26%
SMILES,HTT prom inh,NTMT1 inh,GPR32 ag,HTT-AS act
O=C(COc1ccccc1)NCCc1csc(-c2ccc(F)cc2)n1,-19%,-3%,120*,-14%
O=C(C1CCN(c2ncnc3c2nc2n3CCCCC2)CC1)N1CCN(c2cccc(Cl)c2)CC1,?,-9%,-5,-48%
CSc1nc(N)cc(Oc2ccc(-c3nc(Nc4cccc(C(F)(F)F)c4)n[nH]3)cc2)n1,/,-16%,/,/
CN(C)c1ccc(Nc2ncnc3sc4c(c23)CCCC4)cc1,11µM*,?,4,-79%
CC(C)(O)/C=C1/C(=O)C(C)(C)C(=O)C(C)(C)C1(O)O[C@@H]1O[C@H](COC(=O)c2cc(O)c(O)c(O)c2)[C@@H](O)[C@H](O)[C@H]1O (stereo not given in full),/,-4%[12.6 µM],/,/
Nc1c(C(=O)Nc2ccc(C(=O)O)cc2)sc2nc3c(cc12)CCCC3,?,25µM*,27,-74%
Cc1cc(Br)ccc1NC(=O)CN1C(=O)c2cccnc2Sc2ccccc21,-21%,79µM*,-3,-14%
CCc1c(Cl)c(O)c(Cl)c(O)c1C(=O)O[C@H]1[C@H](O)[C@H](OC)[C@H](OC/C2=C\C=C\C[C@H](O)/C(C)=C\[C@H](CC)[C@@H](O[C@@H]3OC(C)(C)[C@@H](OC(=O)C(C)C)[C@H](O)[C@@H]3O)/C(C)=C/C(C)=C/C[C@@H]([C@@H](C)O)OC2=O)O[C@@H]1C,/,1%[29.8 µM],/,/
CCCN(CCC)C(=O)Cn1c(=O)n(-c2ccc(Cl)cc2)c(=O)c2c3c(sc21)CCCC3,-10%,6%,-24,-7%
Cc1cccc(N(CC(=O)NCCSc2ccc(Cl)cc2)S(C)(=O)=O)c1C,?,20%,103*,-41%
